# Lassa entry: blocks Lassa virus binding or cell entry; 18,000 compounds, 4.1% hits; Lassa virus pseudotyped entry inhibition, cell-based qHTS; Potency, µM (doses to about 49.2 µM), without a hit: at the highest dose activity change, negative = inhibition, hits mostly inhibitors
# MARV entry inh: inhibitors of Marburg virus binding or entry into cells; Marburg virus pseudotype entry/binding inhibition, cell-based; Potency, µM (series often up to 49.2 µM), inactives show at the top dose activity change, negative = inhibition, hits mostly inhibitors; 18,000 compounds, 6.5% hits; AID 720532
# * hit, by the source's call; ? = inconclusive; . = no result shown; ! = a repeat was not active; [ ] = another dose, or the depositor's remark. Only some compounds are listed: those with a hit (about 7.1% of all), similar ones and a draw of the others. Calls follow the shape of the full dose curve; tested in HEK293 cells. % is scaled to controls: 0 for no effect and ±100 for the full control effect; potency is read from the fitted curve at half-maximal effect.
SMILES,Lassa entry,MARV entry inh
COC(=O)NC(C=Cc1ccccc1)C(C(C)=O)C(=O)OC (configuration not stated),-11%[8.59 µM],?
COc1ccc2c(c1)[C@@]1(OCCC=C[C@@H]1C)C(=O)N2CC=C(C)CCC=C(C)C,23%[8.59 µM],-10%[8.59 µM]
O=C(OCc1cn([C@@H]2CN(CC3CCCCC3)[C@@H](c3ccccc3)C[C@@H]2O)nn1)c1ccccc1,.,-28%
C[C@H](NCc1ccccc1)c1ccccc1,1%,-1%
c1ccc(N2CCN(CCCOc3ccc4c(c3)OCO4)CC2)cc1,-2%,2%
Nc1nc2c(ncn2[C@@H]2O[C@H](COP(=O)(O)OP(=O)(O)O)[C@@H](O)[C@H]2O)c(=O)[nH]1,22%,15%
Nc1nc2c(ncn2[C@@H]2O[C@H](CO)[C@@H](O)[C@H]2O)c(=O)[nH]1,-17%,7%
CC(C)CON=C1C[C@@H](O)[C@@H](O)[C@@H]2[C@H]3C(=O)N(Cc4ccc5c(c4)OCO5)C(=O)[C@@H]3CC[C@H]12,20%[8.59 µM],30%[8.59 µM]
COCCN1C(=O)N(C)C(c2ccccc2)C(C(C)=O)=C1C (configuration not stated),-18%[8.59 µM],?
O=C(NCc1ccccc1)c1ccc(-c2ccccc2C(F)(F)F)o1,11µM*,34%
CCc1cc2c(nc1CC)CCN(CCC(C)=NOC[C@@H](O)[C@H]1O[C@@H]3OC(C)(C)O[C@H]3[C@@H]1O)C2,6%[8.59 µM],-6%[8.59 µM]
CC/C(=C(\c1ccccc1)c1ccc(OCCN(C)C)cc1)c1ccccc1,.,10µM*!
CCC1OC(=O)C(C)[C@@H](O[C@H]2C[C@@](C)(OC)C(O)C(C)O2)C(C)[C@@H](O[C@@H]2OC(C)CC(N(C)C)C2O)[C@@](C)(O)CC(C)C2NC(COCCOC)O[C@H](C2C)[C@@]1(C)O (some centres not stated),-7%,-16%
CN1CC[C@]2(C)c3cc(O)ccc3N(C)[C@@H]12,-5%[17.8 µM],11µM*
CS(=O)(=O)Nc1cccc(-c2nc(N3CCNCC3)c3ccccc3n2)c1,15%,?
CCN1CCC[C@H]1CNC(=O)c1c(O)c(Cl)cc(Cl)c1OC,-2%,14%
C[C@@H]1CC([C@H](O)CC2CC(=O)NC(=O)C2)C(=O)[C@@H](C)C1 (some centres not stated),1µM*,?
CO[C@H](c1ccccc1Br)[C@H](C)C=CCCO,-13%[8.59 µM],?
COC(=O)c1ccc(O)cc1,-7%,3%
COC(=O)[C@H]1[C@H]2C[C@@H]3c4[nH]c5cc(OC)ccc5c4CCN3C[C@H]2C[C@@H](OC(=O)/C=C/c2cc(OC)c(OC)c(OC)c2)[C@@H]1OC,-28%[17.8 µM],10µM*
CC(=O)O[C@H]1C[C@H](O[C@H]2[C@@H](O)C[C@H](O[C@H]3[C@@H](O)C[C@H](O[C@H]4CC[C@@]5(C)[C@H](CC[C@@H]6[C@@H]5C[C@@H](O)[C@]5(C)[C@@H](C7=CC(=O)OC7)CC[C@]65O)C4)O[C@@H]3C)O[C@@H]2C)O[C@H](C)[C@H]1O[C@@H]1O[C@H](CO)[C@@H](O)[C@H](O)[C@H]1O,0.05µM*,?
Cc1ncc2c(c1CNS(=O)(=O)c1cccs1)CCN(C(=O)/C=C/c1cc(F)cc(F)c1)C2,-23%,-18%
CC(=O)C1=C(C)N(Cc2ccccc2)C(=O)NC1c1ccc(Br)cc1 (configuration not stated),?,-4%[8.59 µM]
CC=COC(=O)N[C@@H](c1cccc(C)c1)[C@]1(C(=O)OCC)CCCC1=O,-17%[8.59 µM],13%[8.59 µM]
COC(=O)CC=C[C@@H](C)[C@H](OC)c1c(Br)ccc2c1OCO2,5%[8.59 µM],?
SMILES,Lassa entry,MARV entry inh
C=C[C@@]1(C)CCC=C2C(=O)CCC[C@H]21,-27%[8.59 µM],?
C=CC[C@@H]1C=C[C@H](ON=C(C)CCN2CCCc3nc(C)c(C)cc32)[C@H](CO)O1,4%[8.59 µM],23%[8.59 µM]
CCN(CC)CCNC(=O)c1cnn(-c2nccc(-c3cc4ccccc4o3)n2)c1C,?,13µM*
COc1ccc2c(c1OC)C(=O)OC2C1c2cc3c(cc2CCN1C)OCO3 (configuration not stated),-1%,8%
COc1cccc([C@H]2Oc3ccc(OC)cc3C(=NOC[C@@H](O)COCc3ccco3)[C@H]2O)c1,10%[8.59 µM],?
N[C@@H](Cc1ccc(O)cc1)C(=O)O,-8%,11%
COC[C@@H]1CCCN1[C@@H]1C[S+](=O)([O-])N[C@@H]1COCc1ccccc1,-7%,25%
COc1cccc2c1C(=O)c1c(O)c3c(c(O)c1C2=O)C[C@@](O)(C(=O)CO)C[C@@H]3O[C@H]1C[C@H](N)[C@H](O)[C@H](C)O1,20µM*!,0.28µM*!
C=CCOC(=O)N[C@H](C(C(=O)OC)=C(C)NCc1ccccc1)c1ccc2c(c1)OCO2,-12%[8.59 µM],?
CCCCC1C(=O)N(c2ccccc2)N(c2ccc(O)cc2)C1=O (configuration not stated),?,48%[17.8 µM]
C[C@@]12CC[C@H](O)C[C@@H]1CC[C@H]1[C@@H]2C[C@@H](O)[C@]2(C)[C@@H](C3=CC(=O)OC3)CC[C@]12O,3.5µM*,1.4µM*
Cc1ccc(C2(O)CCN(CCCC(=O)c3ccc(F)cc3)CC2)cc1,-18%,?
CNC(=O)[C@@H]1C[C@@H](NCc2cccc(Oc3ccccc3)c2)CN1C(C)C,3%,10µM*
O=C(OCc1cn([C@H]2CN(CC3CCCCC3)[C@@H](c3ccc(Cl)cc3)C[C@H]2O)nn1)c1ccccc1,-35%,?
COC(=O)N[C@H](C(C(=O)OC)=C(C)NCc1ccccc1)c1cccc(C)c1,.,15%[8.59 µM]
COC(=O)[C@@]1(O)C[C@@H]2O[C@@]1(C)n1c3ccccc3c3c4c(c5c6ccccc6n2c5c31)C(=O)NC4,-20%,14µM*
COc1ccc(/C=C\C(=O)Nc2ccccc2C(=O)O)cc1OC,20µM*,40µM*
CNC(=O)c1ncccc1Nc1nc(Nc2cc3c(cc2OC)CCCN3C(=O)CN(C)C)nc2[nH]ccc12,?,2.5µM*
CCC(=O)Oc1ccc2c(c1)CC[C@@H]1[C@@H]2CC[C@]2(C)[C@@H](OC(=O)CC)CC[C@@H]12,-19%,1%
CCOc1ccc2c(-c3ccnc(Nc4cccc(C(F)(F)F)c4)n3)cnn2n1,.,8.9µM*
CCCCOC(=O)c1ccc(N)cc1,?,5%
Cc1ccc(S(=O)(=O)N2CCC(=O)N([C@H](COCc3cccc(C(F)(F)F)c3)Cc3ccccc3)CC2)cc1,?,11µM*
CC(C)NC[C@@H](O)COc1ccc(CC(N)=O)cc1,1%,-24%
Cc1cc2nc3ccc(=[N+](C)C)cc-3sc2cc1N,22µM*,13µM*
C[C@@H]1CC[C@H]2C(=O)N(Cc3cccc([N+](=O)[O-])c3)C[C@H](O)CN2[C@@H]1c1ccc(Br)cc1,15%[8.59 µM],33%[8.59 µM]
SMILES,Lassa entry,MARV entry inh
C=CCN1c2ccccc2[C@]23CCC(=O)N(CCc4ccccn4)C2=NC(C(=O)OC)=C(C(=O)OC)[C@H]13,14%[8.59 µM],4%[8.59 µM]
CC(=O)OC[C@H]1O[C@@H](ON=CC[C@@H]2C=C[C@@H](OC(C)=O)[C@@H](COC(C)=O)O2)[C@@H](OC(C)=O)[C@@H](OC(C)=O)[C@@H]1OC(C)=O,-11%[8.59 µM],-12%[8.59 µM]
CCCC=Cc1ccc(CN2C(CC(C)C)C(=O)N(Cc3cn(CCC4OCCO4)nn3)CCS2(=O)=O)cc1 (configuration not stated),3%,?
COC(=O)C1=C[C@H]([C@@H](C)[C@H](OC)c2ccccc2Br)[C@H]2c3ccccc3O[C@@H]12,1.7µM*,?
COc1cc2c(cc1OC)[C@@H]1O[C@](CCCCN3C(=O)c4ccccc4C3=O)(C2)Oc2c1c(=O)oc1ccccc21,-1%[8.59 µM],3%[8.59 µM]
COC(=O)N[C@H](C(C(=O)OC)=C(C)NCc1ccccc1)c1ccccc1,.,-4%[8.59 µM]
Clc1ccc2c(c1)N=C(N1CCNCC1)c1ccccc1N2,?,10µM*
c1ccc(CN(CCN(Cc2ccccn2)Cc2ccccn2)Cc2ccccn2)nc1,10µM*,10µM*

# Bioassay records (PubChem BioAssay)
